High-throughput results (PubChem)
In the library only some 21% were active in any assay of this set; here they are far more common.
RORgamma inh – blocks mouse ROR gamma transcriptional activity; P51450; Drosophila S2 Gal4-RORgamma UAS-luciferase reporter, 20 h; Potency, µM (top dose mostly 53.6 µM), hits mostly inhibitors; 5.4% of 310,000 active; further: nearly all actives have a fitted effect of over 60% in size
Target sequence (P51450 whole entry, looked up, the tested form may be a part): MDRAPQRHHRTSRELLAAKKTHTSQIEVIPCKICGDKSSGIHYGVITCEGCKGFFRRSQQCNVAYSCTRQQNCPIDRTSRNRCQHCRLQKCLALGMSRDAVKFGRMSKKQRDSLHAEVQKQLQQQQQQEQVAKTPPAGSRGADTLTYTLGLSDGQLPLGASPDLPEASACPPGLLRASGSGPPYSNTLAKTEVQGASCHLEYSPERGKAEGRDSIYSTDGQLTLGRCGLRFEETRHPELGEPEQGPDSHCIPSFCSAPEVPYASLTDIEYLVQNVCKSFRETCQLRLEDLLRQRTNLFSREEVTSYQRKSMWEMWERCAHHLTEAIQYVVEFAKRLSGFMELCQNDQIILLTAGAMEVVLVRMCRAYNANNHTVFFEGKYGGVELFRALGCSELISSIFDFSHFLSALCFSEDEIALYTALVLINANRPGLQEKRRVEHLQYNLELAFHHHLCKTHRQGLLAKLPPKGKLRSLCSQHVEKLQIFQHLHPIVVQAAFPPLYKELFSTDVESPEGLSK
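ROR gamma transcriptional activity was tracked as Gal4-UAS luciferase output in stably transfected Drosophila Schneider cells, with compound added 1 hr before 700 uM copper sulfate induction and a 20 hr ambient-temperature incubation.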
ELG1 repair inh – inhibitors of ELG1-dependent DNA repair in HEK293T cells | HEK293T ELG1-luciferase reporter, luminescence, 16 h; DNA damage induced by 5-fluorouridine | 2.3% of 330,000 active | Potency, µM (top dose mostly 46.1 µM), usual class: inhibitors; further: nearly all actives have a fitted effect of over 55% in size
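5-Fluorouridine DNA damage + compound/DMSO, 2,000 cells/well, 16 h, 37 °C/5% CO2. ONE-Glo, 30 min RT, luminescence. Readout = decrease in reporter signal.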
TDP1 cell noCPT – qHTS for Inhibitors of human tyrosyl-DNA phosphodiesterase 1 (TDP1): qHTS in cells in absence of CPT; DT40 Tdp1-/- hTDP1 cells, no CPT, ATP luminescence, 48 h; 15% of 420,000 active; Potency, µM (doses to about 46.2 µM), hits mostly inhibitors; further: nearly all actives have a fitted effect of over 55% in size
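A cellular qHTS used chicken DT40 cells lacking endogenous Tdp1 but carrying stably transfected human TDP1. Compounds were applied without camptothecin, and cell growth kinetics were judged by ATP-dependent luminescence after ≥48 hr.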
IL-1B inflam inh – inhibitors of inflammasome signaling (IL-1 beta secretion); THP-1 LPS/ATP IL-1B secretion, AlphaLISA, 16 h; hits give low values; activity change, % at 57.5 µM; 4.7% of 360,000 active; in the data active means activity change below about -50%; inconclusive means mostly about -30% to -49%
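THP-1 cells pretreated 1 hr with compounds (up to 57.5 uM final), then stimulated with LPS (250 ng/mL final) plus ATP (1.25 mM final); secreted IL-1B measured by AlphaLISA after 16 hr, decreased signal indicating inhibition.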
TDP1 cell CPT – growth inhibition of DT40 Tdp1-/-;hTDP1 cells with camptothecin (screen for TDP1 inhibitors); chicken DT40 Tdp1-/-;hTDP1 cells + 20 nM CPT, ATP luminescence, 48 h; 12% of 420,000 active; AID 686979; Potency, µM (doses to about 46.2 µM), usual class: inhibitors; further: nearly all actives have a fitted effect of over 55% in size
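Cell growth measured by CellTiter-Glo luminescence after a minimum 48 h, 37 C compound exposure with 20 nM CPT in Tdp1-knockout DT40 cells stably expressing hTDP1, seeded 400/well; qHTS titration format.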
VP16 counter – counter-screen for ROR gamma inhibitors: Gal4-VP16 reporter. Drosophila S2 Gal4-VP16 UAS-luciferase, luminescence, 20 h. Potency, µM (titrated, usually from 53.6 µM), hits mostly inhibitors. 3.5% of 310,000 active;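 further: Gal4-VP16 expression switched on by copper sulfate through the metallothionein promoter; nearly all actives have a fitted effect of over 50% in size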
Each line names hits and unclear results; the compound was inactive in the other large screens. Unless noted, the call rests on the fitted dose curve; in most records, active means well fitted curve in the direction sought with a large enough effect; inconclusive means small, poorly fitted or top-dose-only effect, or another doubt; inactive means no such curve, though single readings can be large; an effect the other way counts as inactive or inconclusive.

CCC(C)(C)n1nnnc1C(c1ccc2ncccc2c1)N1CCCC(C)C1 (stereo unspecified)	TDP1 cell noCPT 11µM
C[C@@H]1C[C@H](O)c2cc(Cl)ccc2N1	none
COc1ccc(C(O)c2ncc(-c3ccc4ccccc4c3)[nH]2)cc1F (stereo unspecified)	TDP1 cell noCPT inconclusive, TDP1 cell CPT inconclusive (no result: RORgamma inh, ELG1 repair inh, VP16 counter)
CCC(C)[C@H](N)c1cn([C@@H](CCCCN)C(=O)N2CCNCC2)nn1 (stereo partly specified)	none
Cc1ccc(C)c(-n2cc(CNCCc3cnccn3)c(-c3ccccc3)n2)c1	TDP1 cell noCPT inconclusive, IL-1B inflam inh inconclusive, TDP1 cell CPT inconclusive
O=C(CSc1nnc(-c2ccccn2)n1Cc1ccco1)c1ccc(Cl)cc1	RORgamma inh inconclusive, TDP1 cell noCPT 29µM, TDP1 cell CPT 16µM
O=C(Cn1cnc2c(oc3nc4c(cc32)CCCC4)c1=O)Nc1cccc(Cl)c1	TDP1 cell noCPT 12µM, TDP1 cell CPT 23µM
CCOc1ccccc1NC(=S)NC1CCCCC1	TDP1 cell noCPT inconclusive
O=C(Cn1cnc2c(oc3nc4c(cc32)CCCC4)c1=O)Nc1ccccc1	TDP1 cell noCPT inconclusive
O=C(COc1cccc([N+](=O)[O-])c1)NN1C(=O)c2ccccc2C1=O	none
CC1=NN(c2ccccc2)C(=O)C1C=Nc1ccc(N(C)C)cc1 (stereo unspecified)	ELG1 repair inh 6.51µM, TDP1 cell noCPT inconclusive (no result: IL-1B inflam inh)
COCCCNC(=O)c1c(NC(=O)c2cc(=O)c3ccccc3o2)sc2c1CCCC2	TDP1 cell noCPT 5.2µM (no result: RORgamma inh, ELG1 repair inh, IL-1B inflam inh, VP16 counter)
Cc1ccccc1CC1S/C(=N/N=C/c2ccco2)NC1=O (stereo unspecified)	RORgamma inh 0.45µM, VP16 counter 2µM (no result: TDP1 cell noCPT, IL-1B inflam inh, TDP1 cell CPT)
CC(C)(C)N1CSC(=S)N(Cc2ccccc2)C1	TDP1 cell noCPT 4.6µM, TDP1 cell CPT 5.2µM
O=C(O)c1ccc2cccc(O)c2n1	none (no result: IL-1B inflam inh)
Cc1cc2nc(Sc3c([N+](=O)[O-])nc(C)n3Cc3ccccc3)[nH]c2cc1C	RORgamma inh 12.6µM, ELG1 repair inh inconclusive, TDP1 cell noCPT 11.6µM, IL-1B inflam inh -97.6, TDP1 cell CPT 7.31µM, VP16 counter 8.91µM
Cc1cc(OCC(=O)OCC(=O)N2CCCCC2)ccc1Cl	none (no result: RORgamma inh, ELG1 repair inh, VP16 counter)
CCOc1ccc(OCC)c(NC(=O)CN2CCN(c3cc(C)ccc3C)CC2)c1	RORgamma inh inconclusive, ELG1 repair inh inconclusive, TDP1 cell noCPT 23µM, TDP1 cell CPT 21µM
CCCn1c(C(C)Nc2nc(-c3ccc(Cl)c([N+](=O)[O-])c3)cs2)nc2ccccc21 (stereo unspecified)	RORgamma inh 13µM, TDP1 cell noCPT inconclusive, TDP1 cell CPT 23µM, VP16 counter inconclusive
COc1cc(C(=O)OCC(=O)Nc2c(F)cccc2F)cc(OC)c1C	none
c1csc(-c2ccc3nncn3c2)c1	TDP1 cell CPT inconclusive (no result: RORgamma inh, ELG1 repair inh, VP16 counter)
O=C(CSc1nnc(-c2ccncc2)n1Cc1ccco1)N1c2ccccc2Sc2ccc(Cl)cc21	RORgamma inh inconclusive, ELG1 repair inh 23.1µM, IL-1B inflam inh -73.9, TDP1 cell CPT 14.6µM
O=C(Nc1ccc2ccccc2c1)c1ccc(Cl)cc1Cl	RORgamma inh 7.9µM, ELG1 repair inh inconclusive, TDP1 cell noCPT inconclusive, IL-1B inflam inh inconclusive, VP16 counter inconclusive
COCCn1c(CCc2ccccc2)n[nH]c1=S	RORgamma inh 11.2µM, VP16 counter inconclusive
O=C(Cn1nc(C(=O)O)c2ccccc2c1=O)Nc1cccc(S(=O)(=O)N2CCCCC2)c1	none (no result: RORgamma inh, VP16 counter)
Cc1c(Cl)cccc1NC(=S)/C(=C(\[O-])c1ccc(Cl)s1)[n+]1ccccc1	RORgamma inh inconclusive, IL-1B inflam inh -70.4, VP16 counter 5.62µM
